Compound activity (PubChem BioAssay)
The list is not random: actives were taken first. Their share in the collection is about 3.1%.
VDR inh: Inhibitors of the vitamin D receptor (VDR): qHTS; Vitamin D3 receptor (Homo sapiens), P11473; VDR-SRC2-3 peptide fluorescence polarization, 2 h; Potency, µM, usual class: inhibitors; actives 0.93% (n = 400,000)
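The screen uses fluorescence polarization to detect compounds that interfere with recruitment of the SRC2-3 coactivator peptide to VDR; plates are read after 2 h at room temperature.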
GCN5L2 inh: qHTS Assay for Inhibitors of GCN5L2; actives 0.21% (n = 390,000); AID 504327, 2011; GCN5L2 HAT assay, ThioGlo1 CoA-SH fluorescence; Potency, µM (titrated, usually from 58.9 µM), most hits filed as inhibitors; Histone acetyltransferase KAT2A (Homo sapiens), Q92830
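Fluorescence readout, Ex340nm/Em540nm: ThioGlo1 (50uM final) reacts with free CoA thiol released as 20nM GCN5L2 acetylates H3(1-25) peptide (75uM) using acetyl-CoA (70uM). Compound and enzyme sat 15 min beforehand; 20 min room-temperature reaction.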
PLK1 PBD inh: qHTS for Inhibitors of PLK1-PDB (polo-like kinase 1 - polo-box domain): Primary Screen | Serine/threonine-protein kinase PLK1 (Homo sapiens), P53350 | Plk1 PBD binding of FITC phosphopeptide, fluorescence polarization | Potency, µM, hits mostly inhibitors | actives 2.8% (n = 360,000) | AID 720504, 2013; also: series mostly up to about 57 µM; nearly all actives have a fitted effect of over 65% in size
GLS inhibitor: qHTS for Inhibitors of Glutaminase (GLS). actives 0.21% (n = 410,000). GLS enzymatic activity, qHTS titration. Potency, µM (highest dose often 45.5 µM), most hits filed as inhibitors. Glutaminase kidney isoform, mitochondrial (Homo sapiens), O94925
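Enzyme dispensed in phosphate buffer (45 mM, pH 8.2, 0.02% Tween-20), compounds pinned in, then 1 mM L-glutamine solution and the glutamate oxidase–HRP–Amplex Red mix added; fluorescence read immediately and again after 30 min at room temperature.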
PI4K2A inh: qHTS for small molecular inhibitors of PI4K2A; purified PI4K2A, ADP-Glo luminescence, 1 h; active compounds read low; activity change, negative = inhibition, % at 76.9 µM; AID 1346378, 2018; actives 0.13% (n = 420,000); Phosphatidylinositol 4-kinase type 2-alpha (Homo sapiens), Q9BTU6; in the data active = activity change below about -50%; inconclusive = mostly about -30% to -49%
Target sequence (Q9BTU6 whole entry, looked up): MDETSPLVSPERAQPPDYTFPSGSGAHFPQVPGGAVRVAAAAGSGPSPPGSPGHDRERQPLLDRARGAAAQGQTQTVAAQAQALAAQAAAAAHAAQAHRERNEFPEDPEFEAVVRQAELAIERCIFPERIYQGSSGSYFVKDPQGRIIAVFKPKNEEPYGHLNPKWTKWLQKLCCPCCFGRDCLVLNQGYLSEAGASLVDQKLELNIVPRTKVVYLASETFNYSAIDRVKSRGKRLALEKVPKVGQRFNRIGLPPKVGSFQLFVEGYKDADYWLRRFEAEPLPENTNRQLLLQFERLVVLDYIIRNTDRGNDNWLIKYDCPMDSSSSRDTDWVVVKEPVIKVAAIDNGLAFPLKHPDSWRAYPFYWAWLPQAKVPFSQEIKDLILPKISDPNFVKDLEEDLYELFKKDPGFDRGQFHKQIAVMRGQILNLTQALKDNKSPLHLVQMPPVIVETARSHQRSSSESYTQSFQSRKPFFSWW
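ADP-Glo luminescence measured ADP generated by PI4K2A enzyme (4 ug/mL before mixing) with 1.2 mM PI substrate (pre-mix) and 300 microM ATP (pre-mix). Tris pH7.5 buffer with MgCl2, Triton X-100; 1 h reaction at ambient temperature.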
Numbers stand for hits; – = inactive; ? = inconclusive; · = no result shown. Unless noted, calls follow the shape of the dose curve; as a rule, active = well fitted curve in the direction sought with a large enough effect; inconclusive = small, poorly fitted or top-dose-only effect, or another doubt; inactive = no such curve, though single readings can be large; an effect the other way counts as inactive or inconclusive.

SMILES | VDR inh | GCN5L2 inh | PLK1 PBD inh | GLS inhibitor | PI4K2A inh
O=C(CCN1C(=O)/C(=C/c2ccc(Cl)cc2)SC1=S)Nc1cccc(C(=O)O)c1 | – | – | ? | – | –
CCCCCCCC(=O)[O-].CCCCCCCC(=O)[O-].[Zn+2] | · | · | · | · | –
O=C(O)c1cc(-c2ccc(/C=N/Nc3ccc(Cl)cc3)o2)ccc1Cl | – | – | 29.9µM | – | –
CCCCNC(=O)O[C@H]1CC[C@@]23CCCN2C(=O)CCC[C@H]3C1 | · | · | · | · | –
CC(Oc1ccc2cc(-c3ccccc3)c(=O)oc2c1)C(=O)NCC1CCC(C(=O)O)CC1 (stereo unspecified) | ? | 32µM | – | – | –
O=C(Nc1nc(=O)c2ccccc2s1)c1ccc(Cl)cc1 | – | – | ? | – | –
Cc1ccccc1SCC(=O)Nc1ccc(N2CCOCC2)cc1 | – | – | 19µM | – | –
COc1ccc(NC(=O)C2CCN(S(=O)(=O)c3ccc(N4CCCC4=O)cc3)CC2)cc1OC | – | – | – | – | –
COCCOc1ccc(C(F)(F)F)cc1NC(=O)c1ccc(C(F)(F)F)cc1 | – | – | – | – | –
COc1ccc(NC(=O)COC(=O)c2ccco2)c([N+](=O)[O-])c1 | – | – | 27µM | – | –
COc1cc(/C=C/C(=O)c2ccccc2O)cc(OC)c1OC | 31.6µM | – | ? | – | –
CC(C)(C)OC(=O)N1C[C@H](O)C[C@H]1C(=O)OCC(=O)c1ccc([N+](=O)[O-])cc1 | ? | – | 21µM | – | –
COc1ccccc1NS(=O)(=O)c1cc(NC(C)=O)ccc1N1CCCCC1 | ? | – | 9.5µM | – | –
c1ccc(Oc2c3ccccc3nc3ccccc23)cc1 | 45µM | ? | – | – | –
Cc1ccccc1NC(=O)c1nc(S(C)(=O)=O)ncc1Cl | 39.8µM | – | ? | – | –
CC(C)(C)NC(=O)C(c1ccncc1)N(Cc1ccco1)C(=O)c1ccc(-c2ccccc2)[nH]1 (stereo unspecified) | 71µM | – | – | – | –
CC(NC(=O)/C(C#N)=C/c1ccc(Cl)c([N+](=O)[O-])c1)c1ccccc1 (stereo unspecified) | ? | – | 12µM | – | –
CN(Cc1ccccc1)S(=O)(=O)c1cccc(C(=O)OCC2CCCCC2)c1 | · | · | · | · | –
Cc1ccsc1S(=O)(=O)n1c(CN2CCOCC2)nc2ccccc21 | · | · | · | · | –
O=C1NC(=O)/C(=C\c2ccccc2OCc2ccccc2)S1 | – | – | ? | – | –
CCOC(=O)c1c(-c2cccc([N+](=O)[O-])c2)csc1N | – | – | 29.9µM | – | –
Cc1[nH]nc2c1C(=O)CC(C)(C)C2 | – | – | – | – | –
CCOc1ccc(C(=S)N2CCCC2)c(OCC)c1 | ? | – | 11.9µM | – | –
COc1ccc(C(=O)Cc2ccc(F)cc2)c(OC)c1 | – | – | – | – | –
CC(=O)[C@]1(O)Cc2c(O)c3c(c(O)c2[C@@H](O[C@H]2C[C@H](N)[C@H](O)[C@H](C)O2)C1)C(=O)c1ccccc1C3=O | ? | ? | 5.32µM | – | –
SMILES | VDR inh | GCN5L2 inh | PLK1 PBD inh | GLS inhibitor | PI4K2A inh
CC(=O)C(C(C)=O)C(NC(=O)c1cccnc1)(C(F)(F)F)C(F)(F)F | ? | – | 2.7µM | ? | –
CCC(C)C(=O)N1CCCC(c2nc(-c3cccs3)no2)C1 (stereo unspecified) | – | – | – | – | –
CC(NC(=O)Cn1nc(C(=O)O)c2ccccc2c1=O)c1ccccc1 (stereo unspecified) | – | – | 30µM | – | –
Cc1cccc(NC(=O)CN2C(=O)C3CC=CCC3C2=O)c1C (stereo unspecified) | · | · | – | – | –
Clc1ccc(-n2nnnc2Sc2ncnc3sccc23)cc1 | 79µM | · | 8.4µM | – | –
O=C(O)c1ccc(COc2ccccc2C=C2C(=O)c3ccccc3C2=O)cc1 | ? | – | 0.474µM | – | ?
C=CCN1C(=O)/C(=C2/Sc3ccccc3N2CCCS(=O)(=O)O)SC1=S | – | – | 10.6µM | ? | –
NCCCC(N)CC(=O)NCC1NC(=O)C(CO)NC(=O)C(N)CNC(=O)C(C2CCN=C(N)N2)NC(=O)C(=CNC(N)=O)NC1=O (stereo unspecified) | · | · | · | · | –
CCC(C)NC(=O)C1CCC(CNS(=O)(=O)c2ccc3c(c2)CC(C)N3C(C)=O)CC1 (stereo unspecified) | ? | – | 23.8µM | – | –
CCOC(=O)CSc1nnc(COc2ccc3ccccc3c2)o1 | – | – | 27µM | ? | –
CCOc1ccc(N2C(=O)C3CCCN3C2=S)cc1 (stereo unspecified) | – | – | 21µM | – | –
Cc1n[nH]c(=S)n(NC(=O)CC(=O)Nn2c(=S)[nH]nc(C)c2=O)c1=O | – | – | – | ? | –
CC(C)Oc1ccc(S(=O)(=O)N2CCOCC2)cc1NC(=O)CC1CCCC1 | – | – | – | – | –
COc1cccc2c1C(=O)c1c(O)c3c(c(O)c1C2=O)C[C@@](O)(C(=O)CO)C[C@@H]3O[C@H]1C[C@H](N)[C@H](O[C@@H]2CCCCO2)[C@H](C)O1 | · | · | · | · | –
CCn1nc(C)cc1C(=O)Sc1cccc(Cl)c1 | ? | – | 18.9µM | – | –
CC(C)(C)SCCNC(=O)c1ccccc1 | – | – | – | – | –
O=S(=O)(Nc1cc(Br)cc2cccnc12)c1cccc2ccccc12 | – | · | · | · | ·
O=C1C=C(NC2=CC3OC(c4ccccc4)OCC3OC2=O)CCC1 (stereo unspecified) | 79µM | – | – | – | –
Cc1cccc2c(=O)cc(CSc3ccccc3NC(=O)c3cccc(F)c3)[nH]c12 | – | – | · | – | –
CN(C)[C@@H]1CCN(c2cccc3c2S(=O)(=O)N(C2CC2)CCCO3)C1 | · | · | · | · | –
COc1ccc(-c2nn3c(C4CCCCC4)nnc3s2)cc1OC | ? | – | 21µM | – | –
CCOc1ccc(-c2csc(N)c2C(=O)OC)cc1 | ? | – | 7.94µM | – | –
O=C(NC(NC(=S)Nc1ccccc1)C(Cl)(Cl)Cl)c1cccc(Cl)c1 (stereo unspecified) | – | – | – | – | –
